# From PubChem BioAssay (Tox21)
# Records with an inconclusive call do not appear. Unmarked numbers belong to inactive results. Calls of active or inactive are those of the source. Calls follow the shape of the full dose curve.
# Target: Acetylcholinesterase (Homo sapiens) (UniProt P22303)
# Experiment: Acetylcholinesterase (AChE) small molecule antagonists: fluorescence cell-based qHTS assay (AID 1347398); also: nearly all actives have a fitted effect of over 50% in size
# Settings: SH-SY5Y cells; Potency: AChE activity; outcome: AChE activity; series mostly up to 115 µM; activity change, negative = inhibition: at the top concentration
# Text: National Center for Advancing Translational Sciences [NCATS]
# Division of Preclinical Innovation [DPI]
# U.S. Environmental Protection Agency [EPA]
# National Institutes of Environmental Health Sciences [NIEHS]
# National Toxicology Program [NTP]
# U.S. Food and Drug Administration [FDA]
# Acetylcholinesterase (AChE) is the primary cholinesterase in the body that hydrolyzes a key neurotransmitter, acetylcholine. Inhibition of AChE activity can lead to neurotoxicity. Known inhibitors of AChE include organophosphorous pesticides (OP), chemical warfare agents, drugs, and various phytochemicals.
# A homogenous cell-based assay using Amplitetrade mark Fluorimetric Acetylcholinesterase Assay Kit *Green Fluorescence* (AAT Bioquest, Sunnyvale, CA) was used to evaluate the chemicals in the Tox21 10K library that inhibit AChE activity. The assay uses Thiolite Green to quantify the thiocholine produced from the hydrolysis of acetylthiocholine by AChE from the SH-SY5Y cells. AChE can hydrolyze acetylthiocholine to create thiocholine. Thiolite Green is fluorescent when reacting with thiocholine. It has spectral properties similar to those of fluorescein. The fluorescence intensity of Thiolite Green is used to measure AChE activity. Its signal can be easily read by a fluorescence microplate reader at Ex/Em = 490/520 nm.
# Tox21 Assay Protocol Summary:
# For cell-based AChE assay, 2,000 SH-SY5Y cells in 4 uL/well were dispensed into black, clear-bottom 1536-well plates using a Multidrop Combi (Thermo Scientific) dispenser. The assay plates were incubated overnight at 37 C to allow cells to attach to the wells, followed by the transfer of 23 nL compound or DMSO (vehicle control) by a Pintool station (Wako Automation, CA). The plates were incubated for 30 min at 37 C and 5% CO2, followed by the addition of 4 uL of detection cocktail solution (ThioliteGreen, acetylthiocholine) into each well using Flying Reagent Dispenser (Beckman Coulter, CA) and then following 40 min incubation at room temperature. Fluorescent intensity (Ex/Em = 490/520 nm) was measured using an Envision plate reader (PerkinElmer, MA).
# % is scaled to controls: 0 for no effect and ±100 for the full control effect; potency is read from the fitted curve at half-maximal effect.
# Sequence of Acetylcholinesterase (Homo sapiens) (P22303 whole entry, looked up): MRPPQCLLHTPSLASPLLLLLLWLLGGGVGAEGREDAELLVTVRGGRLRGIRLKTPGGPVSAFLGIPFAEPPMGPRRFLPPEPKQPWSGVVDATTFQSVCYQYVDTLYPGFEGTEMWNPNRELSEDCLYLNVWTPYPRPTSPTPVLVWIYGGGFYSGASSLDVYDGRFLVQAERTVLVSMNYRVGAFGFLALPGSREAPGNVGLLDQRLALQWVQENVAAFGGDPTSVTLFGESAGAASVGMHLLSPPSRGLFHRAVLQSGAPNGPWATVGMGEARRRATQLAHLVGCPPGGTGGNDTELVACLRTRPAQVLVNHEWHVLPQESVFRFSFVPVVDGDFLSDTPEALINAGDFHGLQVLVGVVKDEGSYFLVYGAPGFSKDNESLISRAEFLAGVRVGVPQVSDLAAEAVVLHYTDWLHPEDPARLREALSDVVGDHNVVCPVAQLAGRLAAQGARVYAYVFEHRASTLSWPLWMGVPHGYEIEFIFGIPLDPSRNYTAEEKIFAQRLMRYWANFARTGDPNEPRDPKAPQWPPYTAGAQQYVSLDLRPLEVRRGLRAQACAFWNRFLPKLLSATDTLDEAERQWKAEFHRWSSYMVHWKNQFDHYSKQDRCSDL
SMILES,"activity change, negative = inhibition",Potency
C=CCc1ccc(OC(=O)Cc2ccccc2)c(OC)c1,1.26%,
CNC(=O)Oc1cccc(N=CN(C)C)c1,,3.56 µM (active)
CCCBr,2.91%,
COc1ccc(C(=O)c2c(C)n(CCN3CCOCC3)c3ccccc23)cc1,-5.03% [at 53.7 µM],
CCOC(=O)C1OC1(C)c1ccccc1 (stereo not given),,inactive
C[C@]12C=CC3=C4CCC(=O)C=C4CC[C@H]3[C@@H]1CC[C@@H]2O,,inactive
O=C(N/N=C/c1ccc([N+](=O)[O-])o1)c1cc([N+](=O)[O-])cc([N+](=O)[O-])c1O,-9.08% [at 53.7 µM],
COc1cc(CC#N)cc(OC)c1OC,-1.02% [at 53.7 µM],
CC(Cl)C(=O)O (stereo not given),2.38%,
N#CC(C#N)=C(C#N)C#N,7.01%,
CC(Oc1cc(Cl)c(Cl)cc1Cl)C(=O)O (stereo not given),10.2%,
c1ccc2c(c1)sc1ccccc12,,inactive
CC(C)(C)c1ccc(CCOc2ncnc3ccccc23)cc1,-2.59%,
CCCCCCCCP(=O)(O)O,0.681%,
COC1=CC(=O)O[C@@H](/C=C/c2ccc3c(c2)OCO3)C1,1.38%,
Cc1cccc(C)c1NC1=NCCCS1,-7.35% [at 53.7 µM],
CCCCC(CC)COC(=O)c1c(Br)c(Br)c(Br)c(Br)c1C(=O)OCC(CC)CCCC (stereo not given),-11.4% [at 53.7 µM],
CCCCC(CC)CO[N+](=O)[O-] (stereo not given),2.22%,
Nc1ccc2c(c1)Cc1ccccc1-2,7.44%,
O=C(CCl)CCl,,inactive

SMILES,"activity change, negative = inhibition",Potency
Clc1ccccc1,1.24%,
C#CC(O)(C=CCl)CC (stereo not given),6.12% [at 53.7 µM],
O=[N+]([O-])O[C@H]1CO[C@H]2[C@@H]1OC[C@H]2O[N+](=O)[O-],6.57% [at 53.7 µM],
CCCCCCCCCCCC[N+](C)(C)CCOc1ccccc1,,35.6 µM (active)
CN[C@@H](C)[C@H](O)c1ccccc1,0.413% [at 53.7 µM],
CCC1CCC(=O)O1 (stereo not given),5.04%,
COC(=O)Cc1ccccc1,21.8%,
CC(O)CN1CCN(CC(=O)[O-])CCN(CC(=O)[O-])CCN(CC(=O)[O-])CC1.[Gd+3] (stereo not given),7.13% [at 53.7 µM],
C=C(Cl)Cl,1.17%,
CCC(=O)O[C@@H]1C=C2CCC3C(CCC4(C)C3CC[C@@H]4OC(=O)CC)C2CC1 (stereo not given in full),-11.5% [at 53.7 µM],
CCCCCCCCCCCCN=C(N)N,-10.7% [at 3.98 µM],
O=C1c2ccccc2C(=O)N1SC(Cl)(Cl)Cl,,inactive
O=C(O)C(Cl)(Cl)Br,1.97%,
Nc1ccccc1C(=O)OCCc1ccccc1,,inactive
O=C(O)C(F)(F)C(F)(F)C(F)(F)C(F)(F)C(F)(F)F,3.71%,
CC(C)(C)OOC(C)(C)CCC(C)(C)OOC(C)(C)C,-4.79%,
C[C@H]1O[C@H](OC2[C@@H](O)[C@@H](O)C(O)[C@H](O)[C@H]2O)[C@@H](N)C[C@@H]1N=C(N)C(=O)O (stereo not given in full),-0.279%,
C[C@]12CC[C@H]3[C@@H](CCC4=CC(=O)CC[C@@H]43)[C@@H]1CC[C@@H]2OC(=O)CCc1ccccc1,-5.87% [at 53.7 µM],
Nc1cccc2ccccc12,,inactive
O=CC=O,2.51%,
